Screens deposited in PubChem by National Center for Advancing Translational Sciences (NCATS).
Many of the other results were omitted from the sample, so hits are more common in it than they were.
Pf Dd2 growth – qHTS Primary assay for Inhibitors of Plasmodium falciparum Dd2 growth in vitro; P. falciparum Dd2 growth, SYBR Green, 72 h; Potency, µM (series often up to 28.9 µM), inactives show top-dose activity, negative = inhibition, hits mostly inhibitors; 120,000 compounds, 4.3% hits; AID 1347417, 2020; active = well fitted inhibition curve with a large enough effect;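 note: plate controls were DMSO vehicle for no effect and reference drug for full effect; nearly all actives have a fitted effect of over 65% in size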
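Readout: SYBR Green fluorescence, 485 nm excitation, 535 nm emission, after ~16 h lysis at 37C. Before that, Dd2-infected red cells (2.5% hematocrit) grew 72 h with compound, 29 uM top final concentration.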
* marks the source's active call; other numbers are inactive results; i = inactive. Potency is the fitted concentration of half-maximal effect.

SMILES	Pf Dd2 growth
COc1ccccc1-c1ccnc(N[C@H]2CO[C@H]3[C@@H]2OC[C@@H]3NS(=O)(=O)c2cccs2)n1	-16%
O=C(c1ccsc1)N1CCCC(n2cc(-c3nc(C4CC4)no3)nn2)C1 (stereo not given)	i
COCc1cc(C)nc2sc(C(=O)Nc3ccc(OC(F)(F)F)cc3)c(N)c12	4µM*
Cc1cnc(CC2CCCN(C(=O)N(C)C)C2)n1C(C)C (stereo not given)	-11%
O=C(Nc1cc(F)ccc1F)C1CN(S(=O)(=O)c2cccnc2)CC12CCCCC2 (stereo not given)	-20%
CCN(CC)c1cc(C)c2cc(NC(=O)c3cc(OC)cc(OC)c3)ccc2n1	-3%
CCOc1ccccc1CNC(=O)c1cc2cn(C3CCCC3)cc2s1	13µM*
COc1ccc(-c2noc(-c3cccn3CC(=O)Nc3cccc(Cl)c3)n2)cc1F	2.5µM*
COc1ccc(S(=O)(=O)N2CCCC(Cc3noc(-c4cccnc4)n3)C2)cc1 (stereo not given)	-3%
CCn1cc(C(=O)NCc2ccc(C)cc2)c(=O)c2cc(S(=O)(=O)N3CCC(C)CC3)ccc21	2%
CCOc1ccc(-n2c(/C=C/c3cccc(F)c3)nc3cc(OC)c(OC)cc3c2=O)cc1	i
